Among the targets are TRPM6; TRPV1; TSC1; TSC22D3; TSC22D2; TSEN34; TTLL3; TXLNG; UNC5A; ULK1; UMOD; UBXN2A.
What all share (test): pooled miR-30 sensor sort-seq; sequence = guide strand
Common to all, as to conditions: shRNA
Further: reference of the scale not given here.

TTGTATTGTAGAGCTCTTCCAG: the sensor-assay potency score (higher = more potent) with TRPM6 is -0.0378.

Consider TAGCTGTCCGTGTAGCTGGCGT, for which the sensor-assay potency score (higher = more potent) with TRPV1 is -0.712.

As for TAGCATGGTTATCAACACCAAG, in the experiment with TSC1, the sensor-assay potency score (higher = more potent) was -0.952.

As for TTGAGTAATTCTTCAACTCTTC, the sensor-assay potency score (higher = more potent) with TRPM6 is -0.179.

With TATCTTTTTCAATACTATCTTC, the sensor-assay potency score (higher = more potent) in the experiment with TSC1 is -0.463.

In the case of TAGCTGTCCAACACTGTCCGGG, the sensor-assay potency score (higher = more potent) with TSC1 was -0.0259.

Turning to ATGCTGTTGAGCTTGTCGGTAT, in the experiment with TSC22D3, the sensor-assay potency score (higher = more potent) is -1.17.

On to ATGGTCTGGTCGATGTTGCGGT, for which the sensor-assay potency score (higher = more potent) with TSC22D3 was -0.997.

Turning to TTATGCTGTTGAGCTTGTCGGT, the sensor-assay potency score (higher = more potent) in the experiment with TSC22D3 was -0.79.

With TTCCAGGTAATAATCCACCAAG, the sensor-assay potency score (higher = more potent) with TSC1 is -1.16.

Take TAGTATCGTCGACTTGCCCGAC: in the experiment with TSC22D2, the sensor-assay potency score (higher = more potent) is -0.774.

As for TTGTTGTTCTCCCCGCTGCTGC, in the experiment with TSC22D3, the sensor-assay potency score (higher = more potent) was -1.15.

Regarding TTGTTGTCTATGGCCACCACGC, the sensor-assay potency score (higher = more potent) with TSC22D3 was -1.5.

Turning to TTGAGCTTGTCGGTATTGAGGT, the sensor-assay potency score (higher = more potent) with TSC22D3 is -0.00573.

In the experiment with TSC22D2, TCTTCTAGTATCGTCGACTTGC yielded a sensor-assay potency score (higher = more potent) of 0.0712.

In the experiment with TSC22D3, TTCTTCACCAGATCCATGGCCT registered a sensor-assay potency score (higher = more potent) of 0.0668.

In the case of TCGTTGATCAGGTAGCAGGGGT, the sensor-assay potency score (higher = more potent) with TSC22D3 is -0.312.

Turning to TCTCTCACAGCATACATCAGAT, the sensor-assay potency score (higher = more potent) with TSC22D3 was -0.863.

In the case of TAAAACTTCCACTTCTTCTCTT, in the experiment with TSC22D2, the sensor-assay potency score (higher = more potent) worked out at 0.683.

For ATCACTGGTCTCATCCTCTTTG, the sensor-assay potency score (higher = more potent) with TSEN34 was -0.941.

Regarding AACTTCTCCAGCTGCTCTGGGC, the sensor-assay potency score (higher = more potent) with TSC22D3 was -1.22.

For TGTTCTCACGCTCTAGCTGGGA, the sensor-assay potency score (higher = more potent) with TSC22D3 was -0.875.

For TTCTCTTACTGCATACATCAAA, the sensor-assay potency score (higher = more potent) with TSC22D2 was -0.826.

With TCGATCTTGTTGTCTATGGCCA, the sensor-assay potency score (higher = more potent) with TSC22D3 was -0.64.

In the experiment with TSC22D2, TTTAACAGTGCATTTTCTCGTT came in with a sensor-assay potency score (higher = more potent) of 0.0173.

Regarding TTGCCAGGGTCTTCAACAGGGT, the sensor-assay potency score (higher = more potent) with TSC22D3 is -0.965.

TGAGCTTGTCGGTATTGAGGTT: in the experiment with TSC22D3, the sensor-assay potency score (higher = more potent) is -0.394.

In turn, TCTAGTTTCTGCTTCTTAGCAG yielded a sensor-assay potency score (higher = more potent) with TSEN34 of 0.419.

With TTAACAGTGCATTTTCTCGTTC, the sensor-assay potency score (higher = more potent) in the experiment with TSC22D2 is -0.691.

With TAGTATTCCATACACGTCCATC, the sensor-assay potency score (higher = more potent) in the experiment with TSC22D2 is -1.07.

As for AAAACTTCCACTTCTTCTCTTA, the sensor-assay potency score (higher = more potent) in the experiment with TSC22D2 was 0.265.

With TTGTCTATGGCCACCACGCTGG, the sensor-assay potency score (higher = more potent) with TSC22D3 is -0.721.

Turning to TTCTTCTCCACCAGCTCTCGGA, the sensor-assay potency score (higher = more potent) in the experiment with TSC22D3 is -1.12.

In the case of TATGCTGTTGAGCTTGTCGGTA, the sensor-assay potency score (higher = more potent) in the experiment with TSC22D3 was -0.561.

With TATTCCATACACGTCCATCGGC, the sensor-assay potency score (higher = more potent) in the experiment with TSC22D2 is -0.556.

As to TTCTTCATAGGAACAGTCGTTG, the sensor-assay potency score (higher = more potent) with TSC22D3 is -0.524.

TAGACCAGGAAGTCACCTCCGA displayed a sensor-assay potency score (higher = more potent) in the experiment with TSEN34 of 0.0618.

As for TAGGACATCTCTTGGCACCAGC, the sensor-assay potency score (higher = more potent) in the experiment with TSC22D3 is -0.981.

In the case of TAGCTGTGACACAGCAGTCAAG, the sensor-assay potency score (higher = more potent) with TSC22D2 is -1.48.

TTGTCGGTATTGAGGTTCTCAA: in the experiment with TSC22D3, the sensor-assay potency score (higher = more potent) was -1.48.

On to ATTGAGGTTCTCAAAGACCAGC, for which the sensor-assay potency score (higher = more potent) with TSC22D3 was -1.14.

Consider TTTTCTTCTAGTATCGTCGACT, for which the sensor-assay potency score (higher = more potent) with TSC22D2 was -0.0154.

As for TTCAGGGCTCAGACAGGACTGG, the sensor-assay potency score (higher = more potent) with TSC22D3 is -0.708.

TTCGATCTTGTTGTCTATGGCC gave a sensor-assay potency score (higher = more potent) with TSC22D3 of 0.125.

TCAACAGGAATAGCTATGCTGA: in the experiment with TSC22D2, the sensor-assay potency score (higher = more potent) is -0.503.

Take TAGCTGGGAGTTCTTCTCCACC: the sensor-assay potency score (higher = more potent) with TSC22D3 was -1.58.

In the case of TAGCTGTCGCGGTAGAACCACA, the sensor-assay potency score (higher = more potent) with TTLL3 was -1.71.

Consider TTTCTTTGTCATCTTTTCCATT, for which, in the experiment with TXLNG, the sensor-assay potency score (higher = more potent) was -0.923.

For the sequence TTGAAGAAGATCTGCGTGGCGG, in the experiment with UNC5A, the sensor-assay potency score (higher = more potent) was -0.341.

On to TAGACGATGACAGCAGCGGAGG, for which, in the experiment with UNC5A, the sensor-assay potency score (higher = more potent) is -1.55.

For TTGAACAAAGAACTGCCTCTGC, the sensor-assay potency score (higher = more potent) with ULK1 came to 1.01.

Consider TCGATTTGCAGTCCTCGTCTAT, for which, in the experiment with UMOD, the sensor-assay potency score (higher = more potent) is -0.657.

TAGATCTCATAGATCTTCCCTC: the sensor-assay potency score (higher = more potent) with UNC5A was -0.268.

For TAGACTAGGTCATAGTTTCCAG, in the experiment with UMOD, the sensor-assay potency score (higher = more potent) was -0.219.

Take TTGCAGTCCTCGTCTATACTGC: the sensor-assay potency score (higher = more potent) with UMOD is -0.687.

For TTAAGGGACAGCTTCGGCCGGG, the sensor-assay potency score (higher = more potent) in the experiment with UNC5A is -0.139.

TTGTACTTATCTAAACATCTTC: the sensor-assay potency score (higher = more potent) with UBXN2A is -0.32.

For the sequence TTTTTGTCTGTTATGTGGCGTG, the sensor-assay potency score (higher = more potent) with ULK1 is -0.361.

Regarding TTGTACAGCTCATTCAGCCTGC, in the experiment with ULK1, the sensor-assay potency score (higher = more potent) is 0.11.

Take TTGCTCTGGAGGTACCGCGCGA: the sensor-assay potency score (higher = more potent) with ULK1 was -0.555.
